Records with an inconclusive call do not appear. Activity calls are given as the source filed them. Unless noted, the call rests on the fitted dose curve; in most records, active means well fitted curve in the direction sought with a large enough effect; inconclusive means small, poorly fitted or top-dose-only effect, or another doubt; inactive means no such curve, though single readings can be large; an effect the other way counts as inactive or inconclusive.
How the values were obtained:
[1] = qHTS assay for environmental chemicals that activate the Aryl hydrocarbon Receptor (AhR) signaling pathway (AID 651777); settings: 1A2-DRE human hepatoma cells, luciferase, 24 h; hits give high values; further: % of control where 0% means no effect; nearly all actives have a fitted effect of over 15% in size
Procedure, shortened: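 Following a 24 hr incubation with test chemicals at 37 C and 5% CO2, 1A2-DRE human hepatoma cells received One-Glo reagent; after 30 min at room temperature, luciferase output reflected CYP1A2 induction via AhR.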

[2] = target: Peroxisome proliferator-activated receptor alpha (Homo sapiens) (UniProt Q07869); assay: qHTS assay for small molecule agonists of the peroxisome proliferator-activated receptor alpha (PPARalpha) signaling pathway (AID 651778); settings: PathHunter PPARalpha complementation, chemiluminescence, 6 h; hits give high values; further: % of control where 0% means no effect
Chain of Peroxisome proliferator-activated receptor alpha (Homo sapiens) (Q07869 whole entry, looked up): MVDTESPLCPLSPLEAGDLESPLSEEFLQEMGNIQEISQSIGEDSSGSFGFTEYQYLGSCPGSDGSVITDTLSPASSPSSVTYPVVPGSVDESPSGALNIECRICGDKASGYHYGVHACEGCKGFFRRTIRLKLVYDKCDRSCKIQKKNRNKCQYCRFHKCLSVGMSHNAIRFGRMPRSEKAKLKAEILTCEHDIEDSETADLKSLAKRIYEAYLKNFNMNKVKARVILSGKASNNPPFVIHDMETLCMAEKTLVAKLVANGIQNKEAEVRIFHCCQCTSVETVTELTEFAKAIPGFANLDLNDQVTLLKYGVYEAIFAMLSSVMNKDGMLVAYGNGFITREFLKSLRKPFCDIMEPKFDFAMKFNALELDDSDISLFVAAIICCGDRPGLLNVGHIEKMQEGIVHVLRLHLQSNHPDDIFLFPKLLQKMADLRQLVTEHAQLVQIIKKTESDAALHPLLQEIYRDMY
Procedure, shortened: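 Cells plated at 2,000/well and held overnight at 37 C, 5% CO2, then compound added by pin tool for 6 hr; after PathHunter detection reagent and 60 min at room temperature, chemiluminescence from enzyme complementation was read.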

[3] = target: Nuclear receptor ROR-gamma (Homo sapiens) (UniProt P51449); assay: qHTS assay for small molecule antagonists of the retinoid-related orphan receptor gamma (ROR-gamma) signaling pathway (AID 651802); settings: ROR-gamma antagonist cell reporter assay; series mostly up to 92.2 µM;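 further: CHO cells with doxycycline-induced ROR-gamma expression; luciferase reporter luminescence driven by ROR response element; on the % scale 0 is the no-effect control and ±100 the full control effect; nearly all actives have a fitted effect of over 60% in size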
Chain of Nuclear receptor ROR-gamma (Homo sapiens) (P51449 whole entry, looked up): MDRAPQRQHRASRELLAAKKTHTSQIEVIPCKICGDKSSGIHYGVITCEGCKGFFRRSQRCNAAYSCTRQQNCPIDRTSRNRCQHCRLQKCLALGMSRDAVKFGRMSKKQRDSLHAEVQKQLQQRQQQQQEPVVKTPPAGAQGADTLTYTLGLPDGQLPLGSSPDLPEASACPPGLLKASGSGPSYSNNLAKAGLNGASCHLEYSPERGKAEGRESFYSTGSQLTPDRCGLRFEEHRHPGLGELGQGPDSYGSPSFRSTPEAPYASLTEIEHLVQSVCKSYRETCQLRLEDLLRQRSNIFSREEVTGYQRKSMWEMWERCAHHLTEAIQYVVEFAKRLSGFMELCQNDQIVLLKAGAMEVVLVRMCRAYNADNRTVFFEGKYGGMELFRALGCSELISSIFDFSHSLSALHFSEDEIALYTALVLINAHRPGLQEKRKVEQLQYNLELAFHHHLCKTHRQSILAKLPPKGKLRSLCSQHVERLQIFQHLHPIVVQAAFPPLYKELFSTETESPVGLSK
Procedure, shortened: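 Luminescence (One-Glo, 30 min RT) measured 16 h after compound addition and doxycycline induction at 37C. Reporter: RORE-luciferase under TET-inducible ROR-gamma in CHO cells.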

[4] = qHTS assay for small molecule antagonists of the retinoid-related orphan receptor gamma (ROR-gamma) signaling pathway - cell viability counter screen (AID 720652; active means well fitted curve in the direction sought with a large enough effect in the repeat runs; an effect the other way counts as inactive or inconclusive;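 further: CHO reporter cells with doxycycline-induced ROR-gamma expression; compound exposure lasted 16 hr before ATP read; on the % scale 0 is the no-effect control and ±100 the full control effect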); settings: RORgamma reporter cell line viability counter screen; series mostly up to 92.2 µM
Procedure, shortened: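 Cytotoxicity counter screen: intracellular ATP (CellTiter-Glo luminescence) measured in the doxycycline-induced CHO RORE-luciferase reporter line after 16 hr compound exposure at 37 C, 5% CO2.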

[5] = qHTS assay for small molecule agonists of the antioxidant response element (ARE) signaling pathway measured by Nrf2-dependant transcriptional activity - cell viability counter screen (AID 720653; active means well fitted curve in the direction sought with a large enough effect in the repeat runs; an effect the other way counts as inactive or inconclusive; further: on the % scale 0 is the no-effect control and ±100 the full control effect); settings: ARE-bla HepG2 viability, CellTiter-Glo ATP luminescence, 16 h; hits give low values
Procedure, shortened: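 ARE-bla HepG2 cells (2,000/well) rested 5 hrs at 37C/5% CO2, then exposed to compounds in DMSO for 16 hrs. Viability was read in the same wells as intracellular ATP by luminescence, 30 min at room temperature after reagent addition.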

[6] = qHTS Assay for Identifying Gametocytocidal Compounds (AID 743244);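 further: on the % scale 0 is the no-effect control and ±100 the full control effect; actives lower the fluorescent signal which means gametocytes are killed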; settings: P. falciparum 3D7 stage III-V gametocytes, alamarBlue, 72 h; max response: hits give low values
Procedure, shortened: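 Compounds are pinned into medium, gametocytes (stage III–V, 3D7, 20,000 cells/well) added, and plates held 72 h at 37 °C in 5% CO2. AlamarBlue follows for 24 h before fluorescence reading.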

[7] = qHTS assay for cell viability of HEK293 cells (AID 743288); settings: ATP luminescence (CellTiter-Glo), 18 h, hits give low values; further: on the % scale 0 is the no-effect control and ±100 the full control effect; nearly all actives have a fitted effect of over 50% in size
Procedure, shortened: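 ATP luminescence (CellTiter-Glo) reports metabolically competent cell number after parental HEK293 cells, 2,000/well, were treated with DMSO-dissolved compounds for 18 h at 37 C; reagent incubation 30 min, room temperature.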

[8] = qHTS assay for cell viability of the p53RE-bla HCT-116 cell line (AID 743292); settings: p53RE-bla HCT-116 viability, ATP luminescence, 16 h; series mostly up to 95 µM; further: on the % scale 0 is the no-effect control and ±100 the full control effect; nearly all actives have a fitted effect of over 55% in size
Procedure, shortened: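 After plating at 4,000 cells per well and a 5 h rest at 37 C, HCT-116 cells carrying p53RE-bla received test chemicals in DMSO. Sixteen hours later at 37 C, CellTiter-Glo was added and luminescence recorded following 30 min at room temperature.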

[9] = qHTS assay for small molecule agonists of the antioxidant response element (ARE) signaling pathway measured by Nrf2-dependant transcriptional activity (AID 720636; active means well fitted curve in the direction sought with a large enough effect in the repeat runs; an effect the other way counts as inactive or inconclusive;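 further: HepG2 cells with an ARE-driven luciferase reporter; % of control where 0% means no effect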); settings: ARE-luc HepG2, Nrf2 luciferase reporter, 16 h; series mostly up to 92.4 µM
Procedure, shortened: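 ONE-Glo luminescence, read 30 min after reagent addition at room temperature, reflected ARE reporter activity in HepG2 cells that had been incubated with compound for 16 hr at 37 C in 1% dialyzed FBS.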

CCCCOC(=O)c1ccc(N)cc1
inactive: activation [1] 13% | max response [2] -1.13% | outcome [3] | outcome [4] | max response [5] -19.9% | max response [6] -1.98% | max response [7] 3.29% | outcome [8]

Cc1ccc(C(C)C)c(O)c1
inactive: activation [1] 0.149% | max response [2] -0.976% | outcome [9] | max response [5] -4.59% | max response [6] 22.6% | max response [7] -16.2% | outcome [8]

COc1cc(C(=O)NCCCCCC(=O)O)cc(OC)c1OC
inactive: max response [6] 4.11%

Cc1cccc(Nc2ccccc2C(=O)O)c1C
inactive: activation [1] 2.22% | outcome [9] | max response [5] -4.01% | max response [7] 2.21% | outcome [8]

CC[N+](CC)(CC(=O)Nc1c(C)cccc1C)Cc1ccccc1
inactive: activation [1] 0.016% | max response [2] 1.81% | outcome [9] | max response [5] -0.181% | max response [6] 7.32% | max response [7] -11.2% | outcome [8]

C[n+]1ccccc1/C=N/O
inactive: max response [6] 8.92%

FC(F)(F)C(Cl)Br (stereo not given)
inactive: activation [1] 0.539% | max response [2] -5.56% | outcome [9] | outcome [4] | max response [5] -1.89% | max response [7] 6.13% | outcome [8]

OC[C@@H](O)[C@@H](O)[C@H](O)[C@H](O)CO
inactive: activation [1] -0.115% | max response [2] -1.72% | outcome [9] | max response [5] -1.54% | max response [6] 5.56% | max response [7] -10.6% | outcome [8]

Cc1c(C(=O)NCCO)[n+](=O)c2ccccc2n1[O-]
inactive: activation [1] -0.247% | max response [2] -1.31% | outcome [9] | max response [5] -7.99% | max response [6] 6.22% | max response [7] -4.66% | outcome [8]

— PubChem BioAssay (NCATS)
